Screening results deposited in PubChem BioAssay by National Center for Advancing Translational Sciences (NCATS).
Most compounds without a hit are left out; they make up all but 7.3% or so of the library.
FLuc modulator: firefly luciferase modulation, counter-screen for miR-21 project. Potency, µM (series often up to 57.5 µM), actives largely listed as inhibitors. purified FLuc, Km substrates, luminescence inhibition. 360,000 compounds, 6.9% hits. AID 588342. P08659; further: nearly all actives have a fitted effect of over 55% in size
Target sequence (P08659 whole entry, looked up): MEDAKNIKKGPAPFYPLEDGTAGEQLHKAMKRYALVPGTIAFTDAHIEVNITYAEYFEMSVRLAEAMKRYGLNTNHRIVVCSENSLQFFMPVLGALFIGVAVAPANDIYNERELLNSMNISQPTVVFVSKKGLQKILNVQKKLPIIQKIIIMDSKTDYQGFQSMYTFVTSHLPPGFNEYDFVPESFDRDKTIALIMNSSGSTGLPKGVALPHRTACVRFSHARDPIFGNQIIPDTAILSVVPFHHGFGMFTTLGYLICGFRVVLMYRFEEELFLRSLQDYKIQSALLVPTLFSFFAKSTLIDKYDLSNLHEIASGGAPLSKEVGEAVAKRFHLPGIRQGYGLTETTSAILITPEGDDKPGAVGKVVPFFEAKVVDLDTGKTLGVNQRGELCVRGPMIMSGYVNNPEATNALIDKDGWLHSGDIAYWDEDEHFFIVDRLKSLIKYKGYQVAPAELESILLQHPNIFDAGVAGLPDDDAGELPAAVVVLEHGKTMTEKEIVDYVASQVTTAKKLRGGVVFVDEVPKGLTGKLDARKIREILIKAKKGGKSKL
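Purified P. pyralis luciferase (10nM final) with 10uM D-luciferin and 10uM ATP (Km levels) in 50mM Tris acetate pH 7.5, 10mM Mg acetate, 0.01% Tween-20, 0.05% BSA; qHTS 6-point titration, ~60 µM downward; luminescence read.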
NPC1 prom act: activates the NPC1 promoter | Potency, µM (doses to about 9.22 µM), most hits filed as activators | 320,000 compounds, 2.4% hits | AID 485313 | Huh7 NPC1 promoter luciferase reporter, 24 h; further: nearly all actives have a fitted effect of over 60% in size
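Readout is luciferase luminescence, reflecting NPC1 promoter activation in stably transfected Huh7 cells after 24 h compound exposure at 37 °C in reduced-serum medium with 10% FBS.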
Rab9 promoter act: Rab9 promoter activation | Huh7 Rab9 promoter-luciferase reporter, luminescence, 24 h | AID 485297 | 320,000 compounds, 2.8% hits | Potency, µM (titrated, usually from 9.22 µM), hits mostly activators; further: nearly all actives have a fitted effect of over 60% in size
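Huh7 cells stably carrying a Rab9 promoter-luciferase reporter, 1500 cells per well in OP-MEM I with 10% FBS, treated with compound 24 hours at 37C. Luciferase activity read by luminescence after 10 minutes with Amplite reagent.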
ELG1 genotox: inducers of genotoxicity in HEK293T ELG1-luciferase cells; AID 504466; Potency, µM (series often up to 46 µM), actives largely listed as activators; 330,000 compounds, 1.3% hits; HEK293T ELG1-luciferase reporter, luminescence, 16 h; further: nearly all actives have a fitted effect of over 60% in size
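ELG1-luciferase HEK293T cells, 2,000/well; compound pinned in; 16 hr, 37 °C, 5% CO2; ONE-Glo, 30 min RT; luminescence on CCD imager.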
Luc counter: blocks Kinase-Glo luciferase, a counter-screen artifact | Kinase-Glo luciferase, ATP luminescence, 8 min | 200,000 compounds, 0.28% hits | Potency, µM (series often up to 38.3 µM), actives largely listed as inhibitors | AID 1379; further: nearly all actives have a fitted effect of over 60% in size
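Compounds were added to a substrate mix at pH 7.2 (50 mM imidazole, 10 uM ATP, within the enzyme's linear range), followed by Kinase-Glo detection reagent; luminescence was measured after 8 minutes at ambient temperature.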
SMN2 splice enh: enhancers of SMN2 splice variant expression | Potency, µM (doses to about 46.1 µM), most hits filed as activators | 210,000 compounds, 2.8% hits | HEK293 SMN2-luciferase splicing reporter, luminescence, 30-36 h; further: nearly all actives have a fitted effect of over 55% in size
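HEK293 cells carry an SMN2 minigene-luciferase reporter in which exon 7 inclusion puts luciferase in frame. Cells were seeded at 2000 cells/well, attached for 10-12 hours, then exposed to compounds for 30-36 hours at 37C before ONE-Glo luminescence.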
Hits are given with their value; n = inactive; u = inconclusive; x = no result shown; [ ] = remark or other dose. The call rests on the fitted dose curve; in most records, active means well fitted curve in the direction sought with a large enough effect; inconclusive means small, poorly fitted or top-dose-only effect, or another doubt; inactive means no such curve, though single readings can be large; an effect the other way counts as inactive or inconclusive.

SMILES	FLuc modulator	NPC1 prom act	Rab9 promoter act	ELG1 genotox	Luc counter	SMN2 splice enh
N/C(=N\OC(=O)CCCOc1ccccc1)c1ccccn1	16.9µM	n	n	n	n	n
COc1ccc(O)c(/C=N/Nc2nc(Nc3ccccc3)nc(-n3nc(C)cc3C)n2)c1	9.5µM	n	n	n	n	n
COCc1nnc(NC(=O)c2ccc(OC)cc2OC)s1	8.5µM	2.5µM	2.5µM	8.2µM	n	11µM
O=C(Cc1ccc(Cl)cc1)NCCN1CCCC1	n	n	n	n	n	u
Cc1c(Br)c(C(N)=O)nn1C	n	n	n	n	n	n
O=C(/C=C/c1cccc([N+](=O)[O-])c1)c1ccc2c(c1)OCCO2	u	n	n	u	n	n[1.84 µM]
Cc1nn(-c2ccccc2)c(/N=C/c2ccccc2O)c1-c1ccccc1	n	2.2µM	2.8µM	u	n	11µM
COCCCN1C(=O)c2ccc(C(=O)Nc3ccccc3OC)cc2C1=O	n	n	n	n	n	n
CS(=O)(=O)N1CCC[C@@]2(CCN(C(=O)Nc3cccc(F)c3)C2)C1	x	x	x	x	n	n
FC(F)(F)c1ccccc1-n1c(-c2cnccn2)n[nH]c1=S	16.9µM	n	n	u	x	x
O=C(NCc1cccc(Br)c1)C1CCN(C(=O)c2sccc2-n2cccc2)CC1	n	x	x	x	x	n
CC(C)c1ccc(N(CC(=O)NC2CCCCC2)C(=O)CNC(=O)c2ccco2)cc1	n	n	n	n	x	x
CCN(CC)c1ccc(/C=N/NC(=O)c2cccc(N3CCCC3=O)c2)cc1	15µM	n	n	n	n	n
Cc1ccc(C)c(NC(=O)CSc2nnc(-c3ccncc3)n2N)c1	n	n	n	n	n	n
CN(C)S(=O)(=O)Oc1cccc(C(=O)Nc2ccc(Cl)c(Cl)c2)c1	4.78µM	3.55µM	2µM	n	n	n
CN(C)c1ccc(-c2ccc3ncnc(NCc4ccccc4)c3c2)cc1	x	x	x	x	n	n
O=C(NNc1nc(-c2ccccc2)cs1)c1ccccc1	u	n	n	n	n	n
OCC1OC(n2cnc3c(Cl)ncnc32)C(O)C1O (centres undefined)	x	x	x	x	n	n
O=C(c1ccccc1)c1ccc(OCC(=O)N2CCOCC2)cc1	n	n	n	n	n	n
Cc1ccccc1-c1cc(C(=O)N2CCCC2)c2ccccc2n1	n	n	n	n	x	x
COc1cccc(N(C(=O)c2nc3nccc(C)n3n2)c2nc3ccccc3s2)c1	11µM	u	2µM	u	n	10µM
CC(C)c1ccc(/C=c2\sc3nc(-c4ccncc4)nn3c2=O)cc1	2.4µM	n	n	n	n	n
Cc1cc(NC(=O)c2ccc(F)cc2F)n(-c2nc3ccccc3[nH]2)n1	n	n	n	n	n	n
O=c1cc(-c2ccccc2)oc2cc(O)cc(O)c12	x	x	x	x	n	3.98µM
CS(=O)(=O)N1CCc2cc(-c3csc(NC(=O)Cc4cccs4)n3)ccc21	u	n	n	n	n	x
SMILES	FLuc modulator	NPC1 prom act	Rab9 promoter act	ELG1 genotox	Luc counter	SMN2 splice enh
CCCC(=O)Oc1ccc(N(C(=O)CCC)S(=O)(=O)c2cccs2)cc1	n	n	n	n	n	n
Cc1ccc(-c2nc(C3CCN(S(=O)(=O)c4ccc(C(C)(C)C)cc4)CC3)no2)cc1	n	n	n	n	n	n
COc1ccc(-c2cc(=O)c3ccccc3o2)cc1	6µM	2.5µM	2µM	21µM	n	10µM
CN(C)c1ccc(/C=N/NC(=O)c2nonc2N)cc1[N+](=O)[O-]	12µM	n	n	n	n	x
Cc1ccc(C)c(N2CCN(c3nc4ccccc4c(=O)n3-c3ccccc3)CC2)c1	n	x	x	x	x	n
CC1CSc2n(-c3cccc(C(F)(F)F)c3)cc(-c3ccccc3)[n+]21 (centres undefined)	n	n	n	n	n	n
O=C(Nc1ccc([N+](=O)[O-])cc1)Nn1cnnc1	n	n	n	n	x	x
Cc1ccccc1C(=O)O/N=C(\N)c1ccccc1	0.17µM	3.5µM	0.79µM	1.6µM	x	x
CCOC(=O)N1CCN(C(=O)c2cc(-c3ccc(OCC)cc3)nc3ccccc23)CC1	0.21µM	n	u	n	n	13µM
COc1ccc(C)cc1NC(=O)CSc1nc(=O)n(CCCN2CCOCC2)c2c1CCCC2	n	n	n	n	x	x
Cc1nn2c(COc3ccc(NC(=O)C(C)C)cc3)nnc2c2ccccc12	n	n	n	u	n	n
Cc1ccc(-c2nc(-c3ccccc3)no2)c(Cl)c1	0.0849µM	2.82µM	3.98µM	0.259µM	u	n
Cc1ccc(-c2cc(C(=O)Nc3nccs3)c3ccccc3n2)c(C)c1	n	n	n	n	n	n
COc1ccc(NC(=O)CN2C(=O)NC(c3ccccc3)(c3ccccc3)C2=O)cc1	21.3µM	n	n	n	x	x
Cc1ccc2c(c1)COc1c3ccc(C(=O)N[C@@H](C)CO)cc3nn1-2	3.38µM	1.58µM	2.24µM	u	x	x
Cc1cccc(OCc2nnc(-c3ccccc3)o2)c1	u	x	x	x	x	n
CN(C)c1ccc(C(=O)/C=C/c2cccnc2)cc1	3µM	u	u	n	x	x
COc1cccc(-c2nn(-c3ccccc3)cc2CO)c1	13µM	x	x	x	n	n
O=C(O)c1cc(-c2ccc(-c3ccc(F)cc3)o2)nc2ccccc12	0.13µM	2.5µM	0.89µM	u	x	x
Cc1cc(Cl)cc2c(N=Nc3ccccc3C(=O)O)c(O)[nH]c12	12µM	u	u	n	x	x
CCc1ccc(OCC(=O)NNC(=O)Cc2cccs2)cc1	n	n	n	n	n	n
O=C(Cn1cnc2ccccc2c1=O)c1ccc2ccccc2c1	u	x	x	x	n	u
COCC1CCN(C(=O)c2cc(COc3cncc(Cl)c3)on2)C1 (centres undefined)	n	n	n	n	x	x
O=C(N/N=C/c1ccncc1)c1cccc(NC(=O)c2ccccc2Cl)c1	u	n	n	n	n	n[1.84 µM]
COc1ccc(Cl)cc1Nc1nc(N)c2ccccc2n1	17µM	u	n	n	x	x
CCOc1ccc(C2C(C(=O)Nc3ccccc3)=C(C)Nc3nc(SCc4cc(C)ccc4C)nn32)cc1 (centres undefined)	n	x	x	x	x	x
O=C(O)C1CCN(C(=O)CSc2nc3ccccc3s2)CC1	u	n	n	n	n	n
COc1ccc(S(=O)(=O)N(CC(=O)N2CCN(C)CC2)c2ccc(C)cc2)cc1Br	n	n	n	n	x	x
CC(C)CCNC(=O)CCC(=O)N1Cc2ccccc2Oc2ncccc21	n	x	x	x	x	x
CCOC(=O)c1cc(-c2ccc(OC)cc2)n[nH]1	17µM	u	u	u	x	x
